About 8,800 targets were measured; listed, in parts, are those with a hit and a random draw of the rest. About 0.5% of all pairs of compound and target were hits. A number with no mark means an inactive call.
compound: C1=CC2=NC=CN=C2C=C1/C=C/3\C(=O)NC(=O)S3; assay: log2 fold change, soluble protein after heating vs DMSO (PISA); higher = thermal stabilisation; K562 lysate, 10 uM; active = over 0.2 and 3.5 SD of the protein, either way, in both replicates (recomputed)
How it was run: (§1)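 A 30 min treatment with 10 μM compound was applied to crude K562 extract at 1 mg/mL protein in PBS pH 7.4 with 1 mM MgCl2. Heating for 3 min spanned 48°C-58°C, after which aliquots were pooled, adjusted to 0.5% NP-40 at 4°C and spun at 21,000xg for 90 min. TMTpro 16plex LC-MS/MS of the supernatant, with channel sums equalised, gave values recorded as log-two fold change in thermal stability against solvent controls, from duplicates.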

Chain of UniProt P60059 (P60059 whole entry, looked up): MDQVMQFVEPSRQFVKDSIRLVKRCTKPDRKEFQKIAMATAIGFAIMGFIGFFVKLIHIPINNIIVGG
Chain of UniProt P31040 (P31040 whole entry, looked up): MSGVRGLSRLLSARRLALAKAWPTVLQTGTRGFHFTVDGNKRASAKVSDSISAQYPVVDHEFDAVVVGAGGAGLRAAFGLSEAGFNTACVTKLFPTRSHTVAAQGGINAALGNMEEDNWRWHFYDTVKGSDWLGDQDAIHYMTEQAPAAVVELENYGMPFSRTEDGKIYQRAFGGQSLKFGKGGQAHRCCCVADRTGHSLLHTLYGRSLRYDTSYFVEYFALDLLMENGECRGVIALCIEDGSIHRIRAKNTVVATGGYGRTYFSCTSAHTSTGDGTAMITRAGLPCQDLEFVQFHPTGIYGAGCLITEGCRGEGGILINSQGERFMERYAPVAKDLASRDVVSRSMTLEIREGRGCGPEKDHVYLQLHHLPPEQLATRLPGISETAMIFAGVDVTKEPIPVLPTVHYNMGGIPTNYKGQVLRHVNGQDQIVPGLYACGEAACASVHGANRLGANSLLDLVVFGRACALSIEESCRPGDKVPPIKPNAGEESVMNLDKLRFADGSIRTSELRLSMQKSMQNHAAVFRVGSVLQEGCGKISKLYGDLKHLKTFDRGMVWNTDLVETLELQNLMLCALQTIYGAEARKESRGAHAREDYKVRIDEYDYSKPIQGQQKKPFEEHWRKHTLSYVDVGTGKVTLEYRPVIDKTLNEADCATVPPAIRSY
Chain of UniProt P47736 (P47736 whole entry, looked up): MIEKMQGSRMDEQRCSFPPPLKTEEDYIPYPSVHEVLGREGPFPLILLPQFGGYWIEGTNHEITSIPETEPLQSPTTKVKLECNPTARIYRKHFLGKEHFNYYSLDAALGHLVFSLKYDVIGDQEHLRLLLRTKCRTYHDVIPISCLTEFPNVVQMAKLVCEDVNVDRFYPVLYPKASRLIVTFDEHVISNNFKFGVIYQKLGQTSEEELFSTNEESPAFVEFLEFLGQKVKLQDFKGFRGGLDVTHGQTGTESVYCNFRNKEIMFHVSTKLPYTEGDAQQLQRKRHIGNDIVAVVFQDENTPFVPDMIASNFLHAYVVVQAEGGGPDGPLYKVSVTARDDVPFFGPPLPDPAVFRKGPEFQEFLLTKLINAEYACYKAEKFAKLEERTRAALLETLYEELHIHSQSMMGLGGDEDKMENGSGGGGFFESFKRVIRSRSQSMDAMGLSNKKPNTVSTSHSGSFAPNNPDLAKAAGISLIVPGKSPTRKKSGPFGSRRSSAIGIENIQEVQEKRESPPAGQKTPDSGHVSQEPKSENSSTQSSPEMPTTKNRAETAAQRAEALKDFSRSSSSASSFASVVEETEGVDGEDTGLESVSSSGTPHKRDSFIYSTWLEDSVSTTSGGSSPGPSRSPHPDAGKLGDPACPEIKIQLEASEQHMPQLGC
Chain of UniProt Q9NR31 (Q9NR31 whole entry, looked up): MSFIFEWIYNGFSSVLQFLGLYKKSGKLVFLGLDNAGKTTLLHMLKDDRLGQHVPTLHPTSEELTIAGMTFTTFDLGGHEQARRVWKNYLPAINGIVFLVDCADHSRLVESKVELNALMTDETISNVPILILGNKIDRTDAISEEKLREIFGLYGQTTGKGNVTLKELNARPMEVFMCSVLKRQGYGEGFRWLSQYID
Chain of UniProt Q00765 (Q00765 whole entry, looked up): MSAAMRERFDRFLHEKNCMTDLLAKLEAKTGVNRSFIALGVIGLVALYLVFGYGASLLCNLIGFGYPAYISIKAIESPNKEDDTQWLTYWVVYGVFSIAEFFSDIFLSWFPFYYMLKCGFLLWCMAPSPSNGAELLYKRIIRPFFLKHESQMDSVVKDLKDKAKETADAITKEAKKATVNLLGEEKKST
Chain of UniProt Q96DM3 (Q96DM3 whole entry, looked up): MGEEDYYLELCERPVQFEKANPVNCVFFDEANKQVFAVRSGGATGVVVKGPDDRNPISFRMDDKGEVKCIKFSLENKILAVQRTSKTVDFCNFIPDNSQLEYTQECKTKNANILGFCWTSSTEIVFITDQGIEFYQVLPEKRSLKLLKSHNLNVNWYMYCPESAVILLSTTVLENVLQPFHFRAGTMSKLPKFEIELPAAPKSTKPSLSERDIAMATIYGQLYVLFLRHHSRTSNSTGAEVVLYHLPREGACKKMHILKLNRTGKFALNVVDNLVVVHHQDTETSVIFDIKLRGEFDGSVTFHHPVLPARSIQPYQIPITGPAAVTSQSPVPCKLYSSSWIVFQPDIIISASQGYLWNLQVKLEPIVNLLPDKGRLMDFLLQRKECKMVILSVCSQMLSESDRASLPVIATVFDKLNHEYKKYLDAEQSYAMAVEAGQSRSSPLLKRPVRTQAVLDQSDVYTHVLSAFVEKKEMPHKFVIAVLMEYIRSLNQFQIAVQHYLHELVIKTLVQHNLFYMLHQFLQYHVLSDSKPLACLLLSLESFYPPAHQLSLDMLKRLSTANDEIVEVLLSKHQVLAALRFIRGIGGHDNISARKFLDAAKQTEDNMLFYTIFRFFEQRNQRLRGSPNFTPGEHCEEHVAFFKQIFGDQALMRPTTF
Chain of UniProt Q9Y3Z3 (Q9Y3Z3 whole entry, looked up): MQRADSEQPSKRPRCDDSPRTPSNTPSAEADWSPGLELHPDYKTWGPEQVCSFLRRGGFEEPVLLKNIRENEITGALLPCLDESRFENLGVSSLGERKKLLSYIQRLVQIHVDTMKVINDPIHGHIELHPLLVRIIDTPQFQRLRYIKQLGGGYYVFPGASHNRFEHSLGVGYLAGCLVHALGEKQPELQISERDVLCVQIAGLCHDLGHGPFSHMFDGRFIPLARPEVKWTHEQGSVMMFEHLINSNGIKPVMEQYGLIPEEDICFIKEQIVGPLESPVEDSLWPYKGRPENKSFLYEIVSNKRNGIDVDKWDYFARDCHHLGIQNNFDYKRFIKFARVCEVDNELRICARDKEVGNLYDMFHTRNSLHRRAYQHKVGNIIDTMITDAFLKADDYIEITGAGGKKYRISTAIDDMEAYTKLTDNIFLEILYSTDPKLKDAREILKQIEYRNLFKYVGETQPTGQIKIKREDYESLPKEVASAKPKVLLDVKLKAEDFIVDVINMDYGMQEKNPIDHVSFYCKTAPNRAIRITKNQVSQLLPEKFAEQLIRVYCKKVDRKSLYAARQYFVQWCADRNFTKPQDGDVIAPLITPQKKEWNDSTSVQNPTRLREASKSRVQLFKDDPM
Chain of UniProt P31949 (P31949 whole entry, looked up): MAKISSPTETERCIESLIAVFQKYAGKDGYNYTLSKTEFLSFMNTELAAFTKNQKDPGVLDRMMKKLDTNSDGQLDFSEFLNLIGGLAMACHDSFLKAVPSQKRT
Chain of UniProt O94855 (O94855 whole entry, looked up): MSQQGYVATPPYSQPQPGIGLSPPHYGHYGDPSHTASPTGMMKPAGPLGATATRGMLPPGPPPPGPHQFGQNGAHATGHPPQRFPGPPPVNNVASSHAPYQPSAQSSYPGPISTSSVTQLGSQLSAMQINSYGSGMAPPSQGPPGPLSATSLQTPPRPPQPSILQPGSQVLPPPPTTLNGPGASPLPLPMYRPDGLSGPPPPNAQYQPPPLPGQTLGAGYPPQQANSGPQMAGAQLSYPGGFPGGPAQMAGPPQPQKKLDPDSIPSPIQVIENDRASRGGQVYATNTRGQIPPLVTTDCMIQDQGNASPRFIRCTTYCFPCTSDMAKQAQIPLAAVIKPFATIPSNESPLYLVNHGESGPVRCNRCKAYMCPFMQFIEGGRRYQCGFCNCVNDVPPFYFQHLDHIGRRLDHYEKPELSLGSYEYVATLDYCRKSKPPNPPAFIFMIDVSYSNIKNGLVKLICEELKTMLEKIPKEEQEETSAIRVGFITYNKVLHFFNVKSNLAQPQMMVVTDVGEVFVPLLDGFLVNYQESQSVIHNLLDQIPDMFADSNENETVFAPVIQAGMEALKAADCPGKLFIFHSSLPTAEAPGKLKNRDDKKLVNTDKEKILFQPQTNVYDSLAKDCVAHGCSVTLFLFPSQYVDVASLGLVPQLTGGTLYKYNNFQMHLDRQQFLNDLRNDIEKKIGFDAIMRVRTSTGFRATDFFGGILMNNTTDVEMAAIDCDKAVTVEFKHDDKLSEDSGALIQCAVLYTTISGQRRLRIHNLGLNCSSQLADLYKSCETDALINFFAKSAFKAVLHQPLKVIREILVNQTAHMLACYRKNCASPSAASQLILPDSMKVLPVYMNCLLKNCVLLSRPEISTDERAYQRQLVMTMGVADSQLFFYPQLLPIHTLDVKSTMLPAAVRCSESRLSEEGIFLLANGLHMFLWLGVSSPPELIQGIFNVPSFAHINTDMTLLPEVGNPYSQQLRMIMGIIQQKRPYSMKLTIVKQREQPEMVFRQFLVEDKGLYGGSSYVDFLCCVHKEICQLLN
Chain of UniProt Q02094 (Q02094 whole entry, looked up): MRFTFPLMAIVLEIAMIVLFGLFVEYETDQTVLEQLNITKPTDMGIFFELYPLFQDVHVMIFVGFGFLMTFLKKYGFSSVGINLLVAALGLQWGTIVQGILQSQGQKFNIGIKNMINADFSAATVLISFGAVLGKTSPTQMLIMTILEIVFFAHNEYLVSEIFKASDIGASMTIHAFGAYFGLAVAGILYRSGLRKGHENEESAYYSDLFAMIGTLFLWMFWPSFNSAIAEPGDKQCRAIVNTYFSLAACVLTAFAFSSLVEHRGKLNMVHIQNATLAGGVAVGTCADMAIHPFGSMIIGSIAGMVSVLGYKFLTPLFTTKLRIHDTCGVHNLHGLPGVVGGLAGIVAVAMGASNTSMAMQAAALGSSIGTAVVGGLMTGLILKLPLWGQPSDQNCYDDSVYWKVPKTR
Chain of UniProt P55735 (P55735 whole entry, looked up): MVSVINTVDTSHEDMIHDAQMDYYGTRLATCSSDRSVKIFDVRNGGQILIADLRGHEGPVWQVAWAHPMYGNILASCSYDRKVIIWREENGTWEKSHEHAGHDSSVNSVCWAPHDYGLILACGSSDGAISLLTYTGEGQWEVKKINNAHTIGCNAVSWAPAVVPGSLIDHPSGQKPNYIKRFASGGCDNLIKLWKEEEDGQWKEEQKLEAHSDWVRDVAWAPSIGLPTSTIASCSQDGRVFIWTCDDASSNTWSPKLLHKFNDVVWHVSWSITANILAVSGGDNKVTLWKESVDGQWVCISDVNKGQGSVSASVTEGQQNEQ

In order of falling log2 fold change:
1. RRAGA (UniProt Q7L523)  0.118
2. SEC61G (UniProt P60059)  0.043
3. RNF168 (UniProt Q8IYW5)  0.037
4. SEC24D isoform 2 (UniProt O94855)  0.032
5. RINT1 (UniProt Q6NUQ1)  0.03
6. RRM1 (UniProt P23921)  0.029
7. SCAF1 (UniProt Q9H7N4)  0.025
8. SERINC3 (UniProt Q13530)  0.021
9. RNF123 (UniProt Q5XPI4)  0.019
10. RFC4 (UniProt P35249)  0.018
11. RFC2 (UniProt P35250)  0.018
12. RAE1 (UniProt P78406)  0.012
13. SDHA (UniProt P31040)  0.005
14. SAMHD1 (UniProt Q9Y3Z3)  0.005
15. RMC1 (UniProt Q96DM3)  0.004
16. REEP5 (UniProt Q00765)  0.001
17. SEC13 isoform 3 (UniProt P55735)  0
18. RCOR3 isoform 3 (UniProt Q9P2K3)  -0.006
19. RHAG (UniProt Q02094)  -0.007
20. SCD (UniProt O00767)  -0.012
21. RAD50 isoform 2 (UniProt Q92878)  -0.014
22. RAP1GAP isoform 4 (UniProt P47736)  -0.019
23. SEC62 (UniProt Q99442)  -0.021
24. S100A11 (UniProt P31949)  -0.028
25. SEC16A isoform 5 (UniProt O15027)  -0.031
26. RDX (UniProt P35241)  -0.032
27. RAB6D (UniProt Q53S08)  -0.048
28. RAB3IL1 (UniProt Q8TBN0)  -0.05
29. SAR1A (UniProt Q9NR31)  -0.063
30. R3HCC1 (UniProt Q9Y3T6)  -0.086
31. RHOA (UniProt P61586)  -0.09
32. RAF1 isoform 2 (UniProt P04049)  -0.113

With RBBP8 isoform 2 (UniProt Q99708) the log2 fold change was 0.295 (active).

compound: C1=CC=C(C=C1)C2=NC(=C(N2)C3=CC=NC=C3)C4=CC(=C(C=C4)Cl)O; assay: as above
How it was run: as §1

In order of rising log2 fold change:
1. RRAGA (UniProt Q7L523)  -0.107
2. SAR1A (UniProt Q9NR31)  -0.056
3. RINT1 (UniProt Q6NUQ1)  -0.042
4. SEC16A isoform 5 (UniProt O15027)  -0.038
5. RAD50 isoform 2 (UniProt Q92878)  -0.023
6. SCAF1 (UniProt Q9H7N4)  -0.022
7. SAMHD1 (UniProt Q9Y3Z3)  -0.021
8. RAE1 (UniProt P78406)  -0.021
9. SERINC3 (UniProt Q13530)  -0.02
10. RAB6D (UniProt Q53S08)  -0.019
11. RCOR3 isoform 3 (UniProt Q9P2K3)  -0.017
12. RNF123 (UniProt Q5XPI4)  -0.015
13. RHAG (UniProt Q02094)  -0.012
14. RAP1GAP isoform 4 (UniProt P47736)  -0.012
15. RRM1 (UniProt P23921)  -0.01
16. S100A11 (UniProt P31949)  -0.009
17. RAF1 isoform 2 (UniProt P04049)  -0.009
18. RMC1 (UniProt Q96DM3)  -0.008
19. REEP5 (UniProt Q00765)  -0.008
20. RNF168 (UniProt Q8IYW5)  -0.007
21. SDHA (UniProt P31040)  -0.005
22. RBBP8 isoform 2 (UniProt Q99708)  -0.004
23. SEC13 isoform 3 (UniProt P55735)  -0.001
24. RFC2 (UniProt P35250)  0.004
25. RFC4 (UniProt P35249)  0.007
26. SCD (UniProt O00767)  0.009
27. RDX (UniProt P35241)  0.018
28. SEC24D isoform 2 (UniProt O94855)  0.022
29. SEC61G (UniProt P60059)  0.032
30. SEC62 (UniProt Q99442)  0.036
31. RAB3IL1 (UniProt Q8TBN0)  0.053
32. RHOA (UniProt P61586)  0.064
33. R3HCC1 (UniProt Q9Y3T6)  0.071

compound: C1=CC=C2C(=C1)C3=NNC4=CC=CC(=C43)C2=O; assay: as above
How it was run: as §1

In order of falling log2 fold change:
1. SAR1A (UniProt Q9NR31)  0.048
2. RAB6D (UniProt Q53S08)  0.044
3. RHOA (UniProt P61586)  0.038
4. SCAF1 (UniProt Q9H7N4)  0.033
5. SDHA (UniProt P31040)  0.025
6. SCD (UniProt O00767)  0.011
7. RAF1 isoform 2 (UniProt P04049)  0.007
8. SEC24D isoform 2 (UniProt O94855)  0.001
9. RAP1GAP isoform 4 (UniProt P47736)  -0.005
10. RAE1 (UniProt P78406)  -0.007
11. R3HCC1 (UniProt Q9Y3T6)  -0.008
12. RRAGA (UniProt Q7L523)  -0.008
13. RDX (UniProt P35241)  -0.009
14. RCOR3 isoform 3 (UniProt Q9P2K3)  -0.012
15. RFC2 (UniProt P35250)  -0.013
16. RBBP8 isoform 2 (UniProt Q99708)  -0.019
17. SEC62 (UniProt Q99442)  -0.022
18. SEC13 isoform 3 (UniProt P55735)  -0.033
19. RNF123 (UniProt Q5XPI4)  -0.035
20. RAB3IL1 (UniProt Q8TBN0)  -0.038
21. RAD50 isoform 2 (UniProt Q92878)  -0.039
22. RRM1 (UniProt P23921)  -0.043
23. RINT1 (UniProt Q6NUQ1)  -0.048
24. RMC1 (UniProt Q96DM3)  -0.054
25. S100A11 (UniProt P31949)  -0.055
26. RFC4 (UniProt P35249)  -0.056
27. SAMHD1 (UniProt Q9Y3Z3)  -0.057
28. REEP5 (UniProt Q00765)  -0.077
29. SEC16A isoform 5 (UniProt O15027)  -0.085
30. SERINC3 (UniProt Q13530)  -0.101
31. RNF168 (UniProt Q8IYW5)  -0.114
32. SEC61G (UniProt P60059)  -0.126
33. RHAG (UniProt Q02094)  -0.145
